We go through five molecules from PubChem BioAssay (NCATS).

Inconclusive results are not listed. The source made the active and inactive calls. Unless noted, calls come from the whole dose curve; as a rule, active = well fitted curve in the direction sought with a large enough effect; inconclusive = small, poorly fitted or top-dose-only effect, or another doubt; inactive = no such curve, though single readings can be large; an effect the other way counts as inactive or inconclusive.

In assay [1] the target is Calcium and integrin-binding protein 1 (Homo sapiens) (UniProt Q99828). Put plainly: Primary qHTS for Identification of Calcium Integrin Binding Protein 1 (CIB1) Competitor (AID 1508620).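 Note: GST tagged CIB1 binding a fluorescein labelled alphaIIb integrin peptide tracer; top concentration of the series differs between compounds; % is set by controls: 0 for no effect and ±100 for the full control effect.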 In a few lines: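 Fluorescence polarization competition: CIB1-GST (1 uM final) preincubated with compound 15 min at room temperature, then FITC-labeled alphaIIb peptide (100 nM final) added for another 15 min. Polarization read at Ex 480/Em 540.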
Chain of Calcium and integrin-binding protein 1 (Homo sapiens) (Q99828 whole entry, looked up): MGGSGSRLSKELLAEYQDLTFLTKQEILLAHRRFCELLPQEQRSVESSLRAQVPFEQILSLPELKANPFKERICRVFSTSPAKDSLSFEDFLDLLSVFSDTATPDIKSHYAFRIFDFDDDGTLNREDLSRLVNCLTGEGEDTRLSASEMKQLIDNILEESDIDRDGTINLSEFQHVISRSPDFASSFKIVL
(qHTS replaces the single test concentration by a dilution series.)

In assay [2] the target is N-terminal Xaa-Pro-Lys N-methyltransferase 1 (Homo sapiens) (UniProt Q9BV86). Put plainly: Confirmatory qHTS for Inhibitors of N-terminal methyltransferase 1 (NTMT1): MTaseGlo Assay (AID 1645874).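 Note: luminescence from SAH made as NTMT1 methylates SPKRIA peptide using SAM; 0% = DMSO control and -100% = no-enzyme control; nearly all actives have a fitted effect of over 65% in size.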 The gist of the method: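 Enzyme mix (125 nM NTMT1, 100 uM SAM) + compound, 15 min RT; + 1 uM SPKRIA, 30 min RT, dark; MTase-Glo reagent 30 min, detection solution 30 min; luminescence. % inhibition vs no-enzyme/DMSO controls, 4-parameter Hill fit.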
Chain of N-terminal Xaa-Pro-Lys N-methyltransferase 1 (Homo sapiens) (Q9BV86 whole entry, looked up): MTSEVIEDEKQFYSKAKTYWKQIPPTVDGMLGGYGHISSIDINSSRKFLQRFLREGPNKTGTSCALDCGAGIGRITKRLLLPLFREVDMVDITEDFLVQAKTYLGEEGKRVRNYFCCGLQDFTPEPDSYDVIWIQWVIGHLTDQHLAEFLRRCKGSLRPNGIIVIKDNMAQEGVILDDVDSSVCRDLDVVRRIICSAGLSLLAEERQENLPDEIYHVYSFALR

For assay [3], the target named is Cytochrome P450 1A2 (Homo sapiens) (UniProt P05177). As to the kind of experiment: p450-cyp1a2 (AID 410; calls by dose curve; note: potency is the fitted concentration of half-maximal effect). The gist of the method: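 Read-out is luminescence from luciferin produced by CYP1A2 demethylation of Luciferin-ME (100uM, at Km). Detection reagent stopped the 60 min NADPH-dependent reaction; signals were normalized to 57 uM furafylline.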
Chain of Cytochrome P450 1A2 (Homo sapiens) (P05177 whole entry, looked up): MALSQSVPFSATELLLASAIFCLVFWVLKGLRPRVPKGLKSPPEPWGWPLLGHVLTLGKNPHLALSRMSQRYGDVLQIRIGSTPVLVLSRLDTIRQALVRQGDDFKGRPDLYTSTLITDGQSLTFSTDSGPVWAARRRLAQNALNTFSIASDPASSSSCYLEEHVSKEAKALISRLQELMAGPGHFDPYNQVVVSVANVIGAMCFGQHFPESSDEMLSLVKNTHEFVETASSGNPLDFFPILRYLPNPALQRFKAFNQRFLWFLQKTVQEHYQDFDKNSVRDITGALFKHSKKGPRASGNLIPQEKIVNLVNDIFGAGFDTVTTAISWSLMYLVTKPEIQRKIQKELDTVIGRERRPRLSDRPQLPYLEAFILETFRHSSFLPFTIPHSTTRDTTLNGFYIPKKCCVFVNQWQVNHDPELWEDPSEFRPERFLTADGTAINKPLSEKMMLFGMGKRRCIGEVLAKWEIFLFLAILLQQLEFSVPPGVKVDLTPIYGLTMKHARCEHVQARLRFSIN
Assay [4] in a line: NFAT Signaling Pathway (AID 444; active = well fitted curve in either direction with a large enough effect, not every such curve was filed as active;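 note: carbachol stimulus at about its EC50 of 1 µM final; % is set by controls: 0 for no effect and ±100 for the full control effect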). Particulars: Jurkat NFAT-bla M1, carbachol, beta-lactamase ratio, 5 h; at 7.69 µM (top of the series) unless noted. In a few lines:
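Jurkat cells carrying an NFAT-driven β-lactamase reporter and co-transfected muscarinic M1 receptor were treated with compound plus carbachol (1 uM final, an EC50 level) for 5 h at 37 °C. CCF4 loading followed for 1 h at RT; 460/530 nm ratio gave %activity.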

Assay [5] can be described thus: Stat Signaling Pathway (AID 446; active = well fitted curve in either direction with a large enough effect, not every such curve was filed as active;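 note: ME-180 cervical cancer cells given 40 pM IL-6 alongside compound; SIE-controlled beta-lactamase reporter measured as 460/530 nm FRET emission ratio; % is set by controls: 0 for no effect and ±100 for the full control effect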). Particulars: ME-180 SIE beta-lactamase reporter, IL-6 stimulated, 5 h; at 7.69 µM (top of the series) unless noted. The gist of the method: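 Emission at 460 and 530 nm (excitation 405 nm) reports SIE-controlled beta-lactamase in ME-180 cells. Cells received compound with 40 pM IL-6 for 5 hrs at 37 C; data scaled between 300 pM IL-6 and 125 nM JAK-inhibitor controls.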

Assay [6] concerns the target Glucocorticoid receptor (Homo sapiens) (UniProt P04150). As to the kind of experiment: GR-GFP Redistribution (AID 450;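 active = compounds whose dose series gives a full or clear partial fitted curve of increased nuclear translocation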; note: potency is the fitted concentration of half-maximal effect). Particulars: U2OS GR-GFP nuclear translocation, laser cytometry, 2 h.
For assay [7] the target is unchanged. As to the kind of experiment: GR-EFC Redistribution (AID 451; calls by dose curve; note: potency is the fitted concentration of half-maximal effect). Particulars: CHO-K1 GR-EFC translocation, beta-gal luminescence, 2 h. In a few lines: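 CHO-K1 cells stably expressing nuclear-localized β-gal enzyme acceptor and GR fused C-terminally to the enzyme donor fragment; ligand-driven nuclear translocation restores β-gal by complementation. Compounds titrated up to 46 uM final, 2 h at 37 °C; luminescence read.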

The target in assay [8] is Mitogen-activated protein kinase 10 (Mus musculus) (UniProt Q61831). As to the kind of experiment: JNK3 AlphaScreen Assay (AID 530; active = well fitted curve in either direction with a large enough effect, not every such curve was filed as active;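 note: kinase came from lysate of stimulated human HepG2 cells; signal reports phosphorylation of biotinylated GST-cJun 1-79 at Ser73 with 10 µM ATP; % is set by controls: 0 for no effect and ±100 for the full control effect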). In a few lines:
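Biotinylated GST-cJun(1-79) served as substrate for JNK3 in HepG2 lysates stimulated with IL-1beta and TNF-alpha. ATP was 10 uM final, pH 7.6. Ser73 phosphorylation was quantified by AlphaScreen (680 nm excitation).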

For assay [9], the target named is Cytochrome P450 3A4 (Homo sapiens) (UniProt P08684). Put plainly: qHTS Assay for Inhibitors and Substrates of Cytochrome P450 3A4 (AID 884). Note: potency is the fitted concentration of half-maximal effect; nearly all actives have a fitted effect of over 50% in size. In a few lines:
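Luminescent readout of luciferin produced by CYP3A4 (20 nM) dealkylation of Luciferin-PPXE, 25 uM (its KM). NADPH-driven reaction ran 60 min at RT after 10 min compound preincubation; data scaled to 57 uM ketoconazole as 100% inhibition.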

For assay [10] the target is unchanged. Put plainly: qHTS Assay for Activators of Cytochrome P450 3A4 (AID 885). Note: nearly all actives have a fitted effect of over 65% in size. The gist of the method: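 Activators are scored by enhanced luminescence from CYP3A4 conversion of luciferin-PPXE (25uM, equal to KM) to luciferin, after 60 min at RT with an NADPH-regenerating system.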
Assay [11] in a line: Confirmation and Secondary Assay for Modulators of Hemoglobin Beta Chain Splicing at IVS2 654 locus (AID 910). Note: % of control where 0% means no effect. In a few lines: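 HeLa cells stably carrying EGFP interrupted by mutant beta-globin IVS2-654 intron (CMV-driven) were treated with compound for 2 days at 37C; corrected splicing was scored as total peak GFP intensity per well (488 nm excitation, 500-520 nm emission).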

Assay [12] is described as follows: Confirmation and Secondary Assay for Modulators of Hemoglobin Beta Chain Splicing at IVS2 705 locus (AID 930).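 Note: HeLa cells stably expressing the EGFP-705 splicing reporter; GFP fluorescence per well restored by corrected splicing of the IVS2-705 intron in EGFP; % of control where 0% means no effect.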 The gist of the method:
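Read-out: total peak GFP fluorescence per well (488 nm excitation, 500-520 nm emission) by laser-scanning cytometry. Cells: HeLa EGFP-705 splicing reporter, 2 days compound exposure in Optimem/2% FCS.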

Assay [13] in a line: qHTS Assay for Lipid Storage Modulators (AID 1519; calls by dose curve). Particulars: Drosophila S3 cells, BODIPY lipid droplet/cell ratio, laser cytometry, cells loaded with oleic acid; for activity change, negative = inhibition: at 57.5 µM (top of the series). In a few lines:
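Cells seeded at 5,000 per well were treated with compounds over a concentration series and loaded with oleic acid (400 uM, as added). Lipid droplet fluorescence (488 nm excitation, 500-530 nm channel) was read by laser-scanning cytometry and normalized to 20 uM Triacsin C.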

Assay [14] in a line: Primary qHTS for small molecule stabilizers of the endoplasmic reticulum resident proteome: Secreted ER Calcium Modulated Protein (SERCaMP) assay (AID 1508630). Note: % is set by controls: 0 for no effect and ±100 for the full control effect. The gist of the method:
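The SH-SY5Y reporter protocol was run at 3 concentrations up to 38.3 uM (primary) or 11 concentrations (follow-up): 16 h compound, 100 nM thapsigargin for 4 h, then extracellular luciferase luminescence.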

Assay [15] has as its target Lysosomal acid glucosylceramidase (Homo sapiens) (UniProt P04062). Put plainly: Glucocerebrosidase-p2 (AID 348; in the data active = potency below about 10 µM; note: potency is the fitted concentration of half-maximal effect). Particulars: purified GBA, blue fluorogenic substrate, 40 min. In a few lines:
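Normal human glucocerebrosidase (0.2 nM) with blue fluorogenic substrate (80 uM final) in citrate/phosphate pH 5.9 with 10mM sodium taurocholate, 0.01% tween-20; 40 min RT, NaOH/glycine stop; fluorescence Ex 365/Em 440; AC50 from a titration from 0.6 nM upwards.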

Assay [16] in a line: AP1 Signaling Pathway (AID 357; active = well fitted curve in either direction with a large enough effect, not every such curve was filed as active). Particulars: ME-180 (cervical carcinoma) AP-1-bla reporter, EGF-induced, beta-lactamase ratio, 5 h; at 7.69 µM (top of the series) unless noted. In a few lines:
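Titration-series screen for positive or negative modulators of EC50 EGF-induced signaling in ME-180 cells carrying an AP-1-driven beta-lactamase reporter. After 5 hours at 37 degrees Celsius, CCF4 460nm/530nm emission ratio gave %Activity; AC50 values derived.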

Assay [17] concerns the target 3',5'-cyclic-AMP phosphodiesterase 4B (Homo sapiens) (UniProt Q07343). As to the kind of experiment: qHTS Assay for Inhibitors of PDE-IV (AID 607; active = well fitted activation curve with a large enough effect in the main read-out, with a control signal flat, not every such curve was filed as active; note: % of control where 0% means no effect). The gist of the method: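 The readout is membrane depolarisation from a cAMP-sensing CNG channel, detected with a potential dye at ex 535/em 590. Cells were HEK293-derived (endogenous PDE-IV) at 1000 cells/well, titrated up to 22.9 uM final.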

Assay [18] deals with Cytochrome P450 2D6 (Homo sapiens) (UniProt P10635). Put plainly: qHTS Assay for Inhibitors and Substrates of Cytochrome P450 2D6 (AID 891). Note: potency is the fitted concentration of half-maximal effect; nearly all actives have a fitted effect of over 60% in size. In a few lines: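 Luminescent read-out of luciferin formed by 5 nM human CYP2D6 demethylating 30 uM Luciferin-ME EGE (Km level) over 60 min at room temperature after NADPH regeneration addition. Data normalized to full inhibition by 1.43 uM quinidine.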

Assay [19] deals with Ubiquitin carboxyl-terminal hydrolase 1 (Homo sapiens) (UniProt O94782). As to the kind of experiment: Inhibitors of USP1/UAF1: Pilot qHTS (AID 504865).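 Note: rhodamine fluorescence freed from ubiquitin-rhodamine substrate followed over time; top concentration of the series differs between compounds; % is set by controls: 0 for no effect and ±100 for the full control effect; nearly all actives have a fitted effect of over 35% in size.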 In a few lines:
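Deubiquitinase activity followed as kinetic rhodamine fluorescence release from 150 nM Ub-Rho. 1 nM USP1/UAF1 with compound, after 15 min room-temperature preincubation, in HEPES pH 7.8 buffer containing TCEP, EDTA, BSA and Tween-20.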

Assay [20] concerns the target Cytochrome P450 2C19 (Homo sapiens) (UniProt P33261). As to the kind of experiment: qHTS Assay for Inhibitors and Substrates of Cytochrome P450 2C19 (AID 899). Note: potency is the fitted concentration of half-maximal effect; nearly all actives have a fitted effect of over 60% in size. In a few lines:
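In 50mM KPO4, the reaction held 5nM enzyme and KM-level (10uM) Luciferin-H EGE; it ran 60 min at 37C after NADPH regeneration and a 10 min compound preincubation. Luminescence values were scaled to 57uM ketoconazole as complete inhibition.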

The mark [21] stands for this setting: measured here: cell count channel max response.
The mark [22] stands for this setting: measured here: lipid channel max response.

Chain of Glucocorticoid receptor (Homo sapiens) (P04150 whole entry, looked up, the tested form may be a part): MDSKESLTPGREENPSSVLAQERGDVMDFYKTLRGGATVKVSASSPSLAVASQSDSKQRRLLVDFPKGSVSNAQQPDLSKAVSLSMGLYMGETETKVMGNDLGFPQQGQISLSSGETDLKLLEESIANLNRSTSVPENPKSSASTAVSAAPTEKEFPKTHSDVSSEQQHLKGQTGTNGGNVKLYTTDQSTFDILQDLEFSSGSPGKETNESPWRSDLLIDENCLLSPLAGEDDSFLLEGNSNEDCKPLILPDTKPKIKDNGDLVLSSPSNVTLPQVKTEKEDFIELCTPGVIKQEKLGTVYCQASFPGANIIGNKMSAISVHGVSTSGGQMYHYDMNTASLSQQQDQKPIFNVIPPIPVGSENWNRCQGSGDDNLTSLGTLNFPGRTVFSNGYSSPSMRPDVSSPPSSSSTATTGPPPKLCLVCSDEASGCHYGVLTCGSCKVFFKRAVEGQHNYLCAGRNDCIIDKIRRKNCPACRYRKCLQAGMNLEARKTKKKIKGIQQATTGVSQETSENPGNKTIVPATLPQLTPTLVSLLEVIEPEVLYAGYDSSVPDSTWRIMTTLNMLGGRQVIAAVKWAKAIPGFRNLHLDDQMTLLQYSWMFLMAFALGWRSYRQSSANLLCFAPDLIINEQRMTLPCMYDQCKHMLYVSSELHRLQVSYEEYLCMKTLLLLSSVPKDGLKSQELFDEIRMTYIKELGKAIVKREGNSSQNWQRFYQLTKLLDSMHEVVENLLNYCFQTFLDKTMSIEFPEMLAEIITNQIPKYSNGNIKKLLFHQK
Chain of Ubiquitin carboxyl-terminal hydrolase 1 (Homo sapiens) (O94782 whole entry, looked up): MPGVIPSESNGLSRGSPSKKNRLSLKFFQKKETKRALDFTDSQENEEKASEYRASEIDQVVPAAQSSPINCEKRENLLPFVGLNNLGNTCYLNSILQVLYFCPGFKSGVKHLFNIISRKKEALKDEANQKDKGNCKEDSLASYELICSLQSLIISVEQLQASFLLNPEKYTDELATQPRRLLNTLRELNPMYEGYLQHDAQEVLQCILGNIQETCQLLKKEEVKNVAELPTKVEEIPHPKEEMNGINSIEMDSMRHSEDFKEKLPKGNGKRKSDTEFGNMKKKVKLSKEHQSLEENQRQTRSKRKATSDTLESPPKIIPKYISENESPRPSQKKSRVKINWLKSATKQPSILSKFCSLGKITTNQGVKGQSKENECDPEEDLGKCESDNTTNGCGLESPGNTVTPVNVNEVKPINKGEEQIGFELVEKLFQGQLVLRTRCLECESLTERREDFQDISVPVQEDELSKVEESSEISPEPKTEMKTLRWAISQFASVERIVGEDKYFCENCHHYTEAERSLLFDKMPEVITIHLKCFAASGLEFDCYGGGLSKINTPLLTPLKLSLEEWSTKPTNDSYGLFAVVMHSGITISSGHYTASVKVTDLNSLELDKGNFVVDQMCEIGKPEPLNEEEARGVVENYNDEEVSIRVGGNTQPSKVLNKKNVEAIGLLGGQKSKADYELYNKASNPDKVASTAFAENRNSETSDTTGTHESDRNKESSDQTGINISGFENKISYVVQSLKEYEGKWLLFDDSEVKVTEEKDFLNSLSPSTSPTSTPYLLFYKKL
Chain of Cytochrome P450 3A4 (Homo sapiens) (P08684 whole entry, looked up): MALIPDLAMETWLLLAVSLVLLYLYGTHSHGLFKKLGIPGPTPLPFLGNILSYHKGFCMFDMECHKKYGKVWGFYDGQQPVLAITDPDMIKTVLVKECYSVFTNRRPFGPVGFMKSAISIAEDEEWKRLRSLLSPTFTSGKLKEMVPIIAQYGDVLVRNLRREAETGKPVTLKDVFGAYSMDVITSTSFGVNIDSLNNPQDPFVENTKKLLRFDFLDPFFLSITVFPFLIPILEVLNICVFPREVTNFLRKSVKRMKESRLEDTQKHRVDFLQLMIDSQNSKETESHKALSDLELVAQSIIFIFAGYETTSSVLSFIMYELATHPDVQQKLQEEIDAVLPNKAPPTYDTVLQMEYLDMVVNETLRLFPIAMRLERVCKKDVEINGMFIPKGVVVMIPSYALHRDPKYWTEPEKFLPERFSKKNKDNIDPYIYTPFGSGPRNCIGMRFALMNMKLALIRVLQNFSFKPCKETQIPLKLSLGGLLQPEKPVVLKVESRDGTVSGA
Chain of 3',5'-cyclic-AMP phosphodiesterase 4B (Homo sapiens) (Q07343 whole entry, looked up): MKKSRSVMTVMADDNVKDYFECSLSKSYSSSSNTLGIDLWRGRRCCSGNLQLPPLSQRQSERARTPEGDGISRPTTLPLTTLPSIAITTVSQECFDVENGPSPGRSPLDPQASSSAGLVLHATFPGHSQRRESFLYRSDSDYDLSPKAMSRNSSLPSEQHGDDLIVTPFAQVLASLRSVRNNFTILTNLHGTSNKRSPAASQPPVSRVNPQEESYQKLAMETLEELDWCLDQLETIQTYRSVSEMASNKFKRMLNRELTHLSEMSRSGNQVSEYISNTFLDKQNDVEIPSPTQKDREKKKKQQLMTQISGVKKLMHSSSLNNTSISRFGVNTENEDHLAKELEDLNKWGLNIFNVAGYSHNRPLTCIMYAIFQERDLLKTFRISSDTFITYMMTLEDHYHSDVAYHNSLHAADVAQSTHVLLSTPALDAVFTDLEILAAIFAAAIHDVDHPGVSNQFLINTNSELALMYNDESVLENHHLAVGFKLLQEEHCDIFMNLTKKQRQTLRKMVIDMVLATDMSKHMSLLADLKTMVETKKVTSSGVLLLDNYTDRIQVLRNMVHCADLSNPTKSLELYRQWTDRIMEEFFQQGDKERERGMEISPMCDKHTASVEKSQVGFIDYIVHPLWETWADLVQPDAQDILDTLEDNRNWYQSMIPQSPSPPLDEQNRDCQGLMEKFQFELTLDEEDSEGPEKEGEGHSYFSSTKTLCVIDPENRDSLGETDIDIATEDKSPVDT
Chain of Cytochrome P450 2C19 (Homo sapiens) (P33261 whole entry, looked up): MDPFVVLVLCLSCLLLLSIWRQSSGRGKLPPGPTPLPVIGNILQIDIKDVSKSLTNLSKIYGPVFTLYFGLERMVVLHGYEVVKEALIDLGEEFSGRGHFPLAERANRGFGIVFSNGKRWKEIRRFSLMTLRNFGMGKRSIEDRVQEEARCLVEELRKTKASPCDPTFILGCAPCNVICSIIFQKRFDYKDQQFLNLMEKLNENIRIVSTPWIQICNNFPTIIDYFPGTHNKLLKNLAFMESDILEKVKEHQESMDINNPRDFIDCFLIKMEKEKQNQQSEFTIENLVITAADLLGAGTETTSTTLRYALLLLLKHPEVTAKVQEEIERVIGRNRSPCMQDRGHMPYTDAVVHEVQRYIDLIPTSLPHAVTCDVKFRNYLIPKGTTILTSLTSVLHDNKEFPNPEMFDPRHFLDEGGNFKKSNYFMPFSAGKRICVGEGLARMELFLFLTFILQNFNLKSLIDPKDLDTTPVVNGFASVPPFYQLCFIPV
Chain of Lysosomal acid glucosylceramidase (Homo sapiens) (P04062 whole entry, looked up): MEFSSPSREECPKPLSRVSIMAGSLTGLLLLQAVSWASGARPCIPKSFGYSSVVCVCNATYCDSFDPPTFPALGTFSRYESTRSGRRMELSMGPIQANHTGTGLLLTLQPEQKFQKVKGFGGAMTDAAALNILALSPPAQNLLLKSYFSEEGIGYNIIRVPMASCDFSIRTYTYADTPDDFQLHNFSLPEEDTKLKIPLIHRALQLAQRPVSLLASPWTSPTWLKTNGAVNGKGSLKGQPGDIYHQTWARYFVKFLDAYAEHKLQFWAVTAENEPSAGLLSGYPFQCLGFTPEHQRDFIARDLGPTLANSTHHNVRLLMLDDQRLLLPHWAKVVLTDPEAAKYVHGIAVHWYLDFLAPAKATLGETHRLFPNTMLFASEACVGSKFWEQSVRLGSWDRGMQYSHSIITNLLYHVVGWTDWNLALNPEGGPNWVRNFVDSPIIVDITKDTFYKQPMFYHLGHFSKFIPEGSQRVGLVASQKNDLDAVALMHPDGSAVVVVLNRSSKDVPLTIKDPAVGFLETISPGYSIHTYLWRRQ

As to `NC(=O)C1CCN(c2nc(-c3ccccc3Cl)cs2)CC1`, the Potency result in [1] and in assay [2] was “inactive” in each case.
Take `CN(C)C(=O)c1ccc(-c2cc[nH]c(=O)c2N)cc1`: the Potency entry in [1] and in assay [2] was “inactive” each time.
`COc1cccc(-c2ccc3ncnc(NCc4cccs4)c3c2)c1`: the Potency in assay [3] is 0.501 µM (active); in [6], > 46 µM (inactive); in [7] it was > 46 µM (inactive); in assay [9], 7.94 µM (active). In addition, the activity change, negative = inhibition is 23.9% (inactive) in [4] and -9.22% (inactive) in assay [13]. Moreover, the activity, negative = inhibition in assay [5] was -19.5% (inactive). Besides, the molecule was classed as inactive in [8], in assay [11] and in assay [12]. Moreover, the Potency entry in assay [10], in [1] and in assay [14] was “inactive” each time. Moreover, the max response in assay [13] (setting [21]) is -18.2%; in assay [13] (setting [22]) it was -23.5%.
Turning to `c1nc(N2CCNCC2)c2cc(-c3ccc4c(c3)OCO4)ccc2n1`, the Potency is > 11.4 µM (inactive) in assay [15]; 2 µM (active) in [3]; > 46 µM (inactive) in assay [6]; > 46 µM (inactive) in assay [7]; 2.51 µM (active) in [18]. In addition, the activity change, negative = inhibition is -9.83% (inactive) in assay [16], -0.53% (inactive) in assay [4] and 13.1% (inactive) in assay [13]. Further, in [5], the activity, negative = inhibition is 1.4% (inactive). Also, the molecule was called inactive in assay [8], in assay [11] and in assay [12]. For the same molecule, the Potency result in [17], in [19], in [1] and in assay [14] was “inactive” throughout. Further, the max response in assay [13] (setting [21]) worked out at 9.51%; in assay [13] (setting [22]), 19.9%.
In the case of `Cc1cccc(CNc2ncnc3ccc(-c4ccoc4)cc23)c1`, the activity change, negative = inhibition in assay [16] was -19.9% (inactive); in assay [4], -14.2% (inactive); in [13] it was -3% (inactive). The Potency in [3] was 3.98 µM (active); in assay [6], > 46 µM (inactive); in assay [7], > 46 µM (inactive); in assay [20], 7.94 µM (active). Further, the activity, negative = inhibition in [5] was -30% (inactive). Further, the molecule was called inactive in assay [8], in [11] and in assay [12]. Moreover, the figures for the max response in assay [13] (setting [21]) and in assay [13] (setting [22]) were 11.4% and 6.71%, respectively. For the same molecule, the Potency result in [19], in assay [1] and in assay [14] was “inactive” in each case.
